Source: PubChem
BL2 CD40 inh = inhibitors of CD40-induced NF-kB signaling, primary screen, BL2 cells, luciferase reporter, single point. CD40L-induced, 4 h. inhibition, % at 10 µM. 0.94% of 83,000 active;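 active = mean inhibition of at least 50% with a set share of replicates also reaching that level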;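 note: 0% = neutral control wells and 100% = IKK inhibitor VII at 50 µM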
Numbers without * were called inactive; i = inactive; [ ] = another dose, or the depositor's remark. This excerpt belongs to a sample that is enriched for hits.

SMILES | BL2 CD40 inh
N#C[C@H]1[C@@H](c2ccc(-c3cccnc3)cc2)[C@@H](CO)N1C(=O)Nc1ccc(F)cc1 | 27[25 µM]
COc1ccccc1N1C(=O)C2CC(C)=C(C)CC2C1=O (centres undefined) | -5
c1ccc(N2CCN(c3nc(NCc4ccco4)c4ccccc4n3)CC2)cc1 | 29
O=C1N[C@H](Cc2ccccc2)COCc2cnnn2CC[C@@H]1Cc1ccc(-c2ccccc2)cc1 | -10[25 µM]
COc1ccc(N2CCN(C(=O)Cn3c(=O)c4cccn4c4cccnc43)CC2)cc1 | -5
CC(C)[C@H]1COCc2cn(nn2)CC[C@H](Cc2ccccc2)C(=O)N1 | 11
C[C@H]1CN([C@@H](C)CO)C(=O)CCCn2cc(nn2)CO[C@H]1CN(C)C(=O)Nc1ccc(-c2cccs2)cc1 | -12[25 µM]
N#C[C@@H]1[C@H](c2ccc(C#Cc3ccccc3F)cc2)[C@@H](CO)N1C(=O)C1CCC1 | 81*
O=C(C[C@H]1C[C@@H]2c3cc(NC(=O)c4cccnc4)ccc3O[C@@H]2[C@@H](CO)O1)NC1CCCCC1 | -12[25 µM]
O=C(N[C@@H]1CC[C@@H](CCNS(=O)(=O)c2cccc(Cl)c2)O[C@H]1CO)c1ccc(F)cc1 | -2
COc1ccc(S(=O)(=O)Nc2ccc3c(c2)C(=O)N([C@H](C)CO)C[C@@H](C)[C@@H](CN(C)Cc2ccc(C(F)(F)F)cc2)OCCCC[C@H](C)O3)cc1 | 58*[25 µM]
O=C(CN1C(=O)C2CCCCC2C1=O)Nc1nc2ccc(F)cc2s1 (centres undefined) | -5
C[C@H](CO)N1C[C@H](C)[C@H](CN(C)Cc2ccccc2)OCc2ccccc2-c2ccccc2C1=O | 11
COc1ccc2c3c(n(C)c2c1)[C@@H](CO)N(Cc1cccc(Cl)c1)CC31CCN(C(=O)C2CC2)CC1 | 25[25 µM]
O=C(C1CCC1)N1CC(=O)N2[C@H](CO)[C@H](c3ccc(C#CCc4ccccc4)cc3)[C@H]2C1 | 71*
C[C@@H]1CN([C@H](C)CO)C(=O)c2c(c3ccccc3n2C)-c2ccccc2CO[C@@H]1CN(C)Cc1ccc2c(c1)OCCN2C | 5
CC(C)[C@H]1C(=O)N[C@@H](c2ccc3c(c2)OCO3)CC=CC[C@H](C)Oc2ccccc2C(=O)N1C (mixture of isomers) | 1
COc1cccc(NC(=O)N2CC(=O)N3[C@H](CO)[C@@H](c4ccc(C#CCC5CCCC5)cc4)[C@@H]3C2)c1 | 23[25 µM]
CCCN1C[C@@H](C)[C@H](OC)CN(C)C(=O)c2cc(NS(=O)(=O)c3ccccc3)ccc2OC[C@H]1C | 7[25 µM]
O=C([C@H]1N[C@H]2c3ccc(/C=C/c4ccccc4)c(=O)n3C[C@H]2[C@@H]1CO)N1CCCCC1 | -7[25 µM]
COc1cc2c(cc1OC)[C@@H]1Cc3ccc(OC)c(OC)c3CN1CC2 | 3
CC(=O)N(C(C)=O)c1ncnc2c1c(-c1ccc(Cl)cc1)nn2C(C)(C)C | 55*
O=C(NC(CO)C(=O)OCc1ccccc1)OCc1ccccc1 (centres undefined) | 3
O=C(Nc1ccc(F)cc1)N1CCCCN2[C@H](CO)[C@@H](c3ccc(C#Cc4ccccc4)cc3)[C@H]2C1 | 4
COc1ccccc1NC(=O)N[C@H]1CC[C@@H](CCNS(=O)(=O)c2ccc(Cl)cc2)O[C@H]1CO | -16[25 µM]
SMILES | BL2 CD40 inh
C=C(CC)C(=O)c1ccc(OCC(=O)O)c(Cl)c1Cl | 41*
CCCC(=O)Nc1ccc2c(c1)OC[C@@H](C)N(CC1CCOCC1)C[C@@H](C)[C@@H](OC)CN(C)C2=O | -8[25 µM]
C/C=C/c1ccc([C@H]2[C@@H](CN(C)C(C)=O)N(C(=O)NCCC)[C@H]2CO)cc1 | 3
Cc1noc(C)c1S(=O)(=O)N(C)C[C@@H]1OCc2ccccc2-c2c(n(C)c3ccccc23)C(=O)N([C@@H](C)CO)C[C@H]1C | 46[25 µM]
CC(C)NC(=O)N(C)C[C@H]1Oc2ccc(NS(C)(=O)=O)cc2CC(=O)N(C)C[C@@H]1C | 0
CCCOC(=O)c1ccc(O)c(OC)c1 | 15
O=C1CNC[C@@H]2[C@H](c3ccc(-c4ccccc4F)cc3)[C@@H](CO)N12 | 2[25 µM]
Nc1c(C(=O)N2CCOCC2)sc2nc3c(cc12)CCC3 | -51
C[C@H](NC(=O)N(C)C[C@H]1OCc2ccccc2-c2c(n(C)c3ccccc23)C(=O)N([C@H](C)CO)C[C@@H]1C)c1ccccc1 | -9
N#C[C@H]1[C@H](c2ccc(C#Cc3ccc(F)cc3)cc2)[C@H](CO)N1C(=O)C1CC1 | -26
CC(=O)N(CC(C)C)C[C@H]1[C@@H](c2ccc(C3=CCCC3)cc2)[C@@H](CO)N1C(C)=O | -2[25 µM]
O=C(NC1CC1)c1ccc(-c2nc3ccccc3s2)s1 | 75*
C=C1C(=O)C23C(O)C1CCC2C12CCCC(C)(COC(C)=O)C1C(O)C3(O)OC2 (centres undefined) | 104*
CNC[C@@H]1Oc2ccc(N)cc2C(=O)N(C)C[C@H]1C | 10
O=C(C[C@H]1C=C[C@H](NC(=O)Nc2cccc(F)c2)[C@H](CO)O1)NCC1CCCCC1 | 7[25 µM]
Cc1sc2nc(-c3ccco3)oc(=O)c2c1C | -31
COc1ccc(S(=O)(=O)Nc2ccc3c(c2)C(=O)N([C@H](C)CO)C[C@H](C)[C@H](CN(C)Cc2ccc(C(F)(F)F)cc2)OCCCC[C@H](C)O3)cc1 | 37[25 µM]
CC(C)[C@H](C)NC(=O)N(C)C[C@H]1OCc2ccccc2-c2c(n(C)c3ccccc23)C(=O)N([C@H](C)CO)C[C@H]1C | -4
Clc1nc(CN2CCOCC2)nc2sc3c(c12)CCC3 | -1
Cc1nc2ccccn2c(=O)c1CCN1CCC(C(=O)c2ccc(F)cc2)CC1 | 5
Cc1ccc(-c2cc(C(=O)NCC3(N(C)C)CCCCC3)c3ccccc3n2)o1 | 0
COc1ccc2c3c(n(C)c2c1)[C@H](CO)N(C(=O)Nc1ccc(F)cc1)CC31CCN(C(=O)Nc2c(C)noc2C)CC1 | 19[25 µM]
CCCC#Cc1ccc2c(c1)[C@H]1[C@H](CCN1S(=O)(=O)c1ccc(C)cc1)[C@H](CO)N2C | -5[25 µM]
C[C@@H]1CN([C@H](C)CO)C(=O)CCCn2cc(nn2)CO[C@@H]1CN(C)S(=O)(=O)c1cccs1 | 1[25 µM]
COc1ccccc1-c1cn(CC[C@@H]2CC[C@@H](NC(=O)C3CCCC3)[C@H](CO)O2)nn1 | -6
O=C(Nc1ccccc1)N1CC(=O)N2[C@@H](CO)[C@@H](c3ccc(C#CC4CCCCC4)cc3)[C@@H]2C1 | 26[25 µM]
O=C1NC2c3c(Cl)sc(Cl)c3C(=O)C2O1 (centres undefined) | 56*
CO[C@H]1CN(C)C(=O)c2cc(NC(=O)c3cc(C)on3)ccc2OC[C@H](C)N(C(=O)C2CC2)C[C@@H]1C | 2
C[C@H](CO)N1C[C@H](C)[C@@H](CN(C)C(=O)C2CCOCC2)Oc2ncc(C#CCc3ccccc3)cc2C1=O | 41[25 µM]
